About 79,000 compounds went through this panel and 15% of them were active in at least one assay; those are over-represented in the sample as a whole. A number with no mark means an inactive call. Calls of active or inactive are those of the source. No stated cut-off is given here; in the data, active means growth inhibition above about 70%; inactive means the rest.

The first experiment is described as follows: NCI Yeast Anticancer Drug Screen. Data for the mec2-1 strain (AID 157). To be noted: S. cerevisiae mec2-1 strain, at 50.0 µM (retest, dose inferred, filed as 5.0), active compounds read high. The method in brief:
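Growth inhibition is read against vehicle-treated controls after compound exposure of the mec2-1 yeast strain, which is defective in DNA damage repair or cell cycle control.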
Turning to `COc1ccc(C(=O)[O][Sn]([c]2ccccc2)([c]2ccccc2)[c]2ccccc2)c(OC)c1OC`, the growth inhibition is 100% (active).

Consider `CCC(CC)C1(C(=O)OCCN(CC)CC)CCCCC1`, for which the growth inhibition was 13%.

As for `O=C1OC(=O)C2C1C1C(c3ccccc3)=C(c3ccccc3)C2(O)C2C(=O)OC(=O)C12` (stereo not given), the growth inhibition is 7%.

For `C/C(=C/CC1CCC2C3=CCC4CC(O)CCC4(C)C3CCC12C)C(C)C(C)C` (stereo not given), the growth inhibition is 86% (active).

As to `CCC1(CC(=O)O)OCCc2c1[nH]c1c(C)c(Cl)ccc21` (stereo not given), the growth inhibition is 99% (active).

As to `CN(C)CCCSc1c2ccccc2nc2cccc([N+](=O)[O-])c12`, the growth inhibition was -1%.

As for `CC1OC(OP(=O)(OCc2ccccc2)OCc2ccccc2)C(OC(=O)c2ccccc2)C(OC(=O)c2ccccc2)C1I` (stereo not given), the growth inhibition is 95% (active).

Regarding `C#CC(CC(C)CC(C)(C)C)NC` (stereo not given), the growth inhibition was 58%.

Consider `N#CCCN(CCC#N)Cc1cc(-c2ccccc2)ccc1O`, for which the growth inhibition is 19%.

As for `Cc1ccc(NC(=O)CCCC(=O)C(C#N)c2ccccc2C)cc1C` (stereo not given), the growth inhibition was 3%.

Take `C[C@H]1CC[C@@H]2[C@@H](C)[C@H]3[C@H](C[C@H]4[C@@H]5CC=C6C[C@@H](O)CC[C@]6(C)[C@H]5CC[C@]34C)N2C1`: the growth inhibition was 99% (active).

With `Cc1nc(-c2ccc(N=Cc3ccc(N(CCOS(C)(=O)=O)CCOS(C)(=O)=O)cc3)cc2)cs1`, the growth inhibition was 9%.

Consider `COc1ccc2nc3cccc([N+](=O)[O-])c3c(NCCO)c2c1`, for which the growth inhibition is 98% (active).

Consider `Oc1ccc(C2CCCCC2)cc1`, for which the growth inhibition was 51%.

`CCCCCc1cc(Cl)cc(Cl)c1O`: the growth inhibition was 0%.

Turning to `C=C1C(=O)OC2/C=C(\C(=O)O)CC/C=C(\C)CC(OC(=O)/C=C(\C)CC)C12` (stereo not given), the growth inhibition is 79% (active).

`O/N=C(/Cc1nc2cc(Cl)c(Cl)cc2nc1C/C(=N/O)c1ccncc1)c1ccncc1`: the growth inhibition was 77% (active).

As to `Cc1cc(NC(=S)SCc2ccc3c(c2)OCO3)ccc1Br`, the growth inhibition was 98% (active).

As to `CN1C(=O)OC(C)(c2ccccc2)C1=O` (stereo not given), the growth inhibition was -3%.

In the case of `O=C1c2ccccc2C(=O)c2c1cccc2[N+](=O)[O-]`, the growth inhibition is 86% (active).

For `O=[N+]([O-])c1ccccc1Oc1ccc([N+](=O)[O-])c(C(F)(F)F)c1`, the growth inhibition is 74% (active).

For `Cc1ccc(O)c(N=Nc2ccc(Cl)cc2)c1`, the growth inhibition is -2%.

Consider `CC(C)Cc1cc2c(cc1O)CCC1C2CC[C@@]2(C)C1CC[C@@H]2O` (stereo not given in full), for which the growth inhibition is 95% (active).

In the case of `CCOC(=O)CC1(C)C(=O)CCCC1=O`, the growth inhibition was -2%.

As for `OC(c1cc(-c2ccc(Cl)cc2Cl)nc2ccccc12)C1CCCCN1` (stereo not given), the growth inhibition was 99% (active).

For the compound `COc1ccc(N=Cc2cc(Br)cc(Br)c2O)cc1.COc1ccc(N=Cc2cc(Br)cc(Br)c2O)cc1.[Co]`, the growth inhibition is 88% (active).

For `Cc1ccc[n+](CC(=O)C2CCC3C4CC=C5CC(O)CCC5(C)C4CCC23C)c1` (stereo not given), the growth inhibition was 24%.

Take `CN(C)CC(C)(C)C(/C=C/c1ccccc1)=N\Nc1ccccc1`: the growth inhibition is 68%.

Take `COC1(OC)C2(Cl)C(Cl)=C(Cl)C1(Cl)C1C2C2CC1(C(=O)O)c1ccccc12` (stereo not given): the growth inhibition is 23%.

Consider `NC(N)=N/N=C(\c1ccc(F)cc1)c1ccc(C(F)(F)F)cc1`, for which the growth inhibition was 96% (active).

Take `O=C1CC(c2ccccc2Cl)C(c2ccccc2Cl)C1` (stereo not given): the growth inhibition was 98% (active).

On to `O=C(Cl)c1ccc(N=Nc2ccccc2)cc1`, for which the growth inhibition was 23%.

For `O=[N+]([O-])c1ccccc1N=Nc1c(O)[nH]c2ccc(S(=O)(=O)O)cc12`, the growth inhibition is 87% (active).

Regarding `Cc1ccccc1N=NC(C(=O)c1ccccc1)C(=O)c1ccccc1`, the growth inhibition is 96% (active).

For the compound `CCCCC(CC)(COC(C)=O)COC(C)=O`, the growth inhibition was 2%.

As to `NCCOB(c1ccccc1)c1ccccc1`, the growth inhibition was 99% (active).

Regarding `O=C(Nc1ccccc1C(=O)O)c1ccccc1`, the growth inhibition was -6%.

As to `O=[N+]([O-])c1ccc(Sc2c3ccccc3nc3ccccc23)nc1`, the growth inhibition was 99% (active).

With `Cc1oc2c(c1C(=O)c1ccccc1)C(=O)c1ccccc1C2=O`, the growth inhibition is 99% (active).

With `OC1(c2ccccc2)CCN(c2c3ccccc3nc3ccccc23)CC1`, the growth inhibition is 75% (active).

The same experiment, now with this note: S. cerevisiae mec2-1 strain, at 50.0 µM, active compounds read high.
For the compound `COc1ccc(C(=O)[O][Sn]([c]2ccccc2)([c]2ccccc2)[c]2ccccc2)c(OC)c1OC`, the growth inhibition is 99.1% (active).

Consider `CCC(CC)C1(C(=O)OCCN(CC)CC)CCCCC1`, for which the growth inhibition is 5.8%.

Take `O=C1OC(=O)C2C1C1C(c3ccccc3)=C(c3ccccc3)C2(O)C2C(=O)OC(=O)C12` (stereo not given): the growth inhibition is 81% (active).

On to `C/C(=C/CC1CCC2C3=CCC4CC(O)CCC4(C)C3CCC12C)C(C)C(C)C` (stereo not given), for which the growth inhibition is 74.3% (active).

In the case of `CCC1(CC(=O)O)OCCc2c1[nH]c1c(C)c(Cl)ccc21` (stereo not given), the growth inhibition is 98.1% (active).

Turning to `CN(C)CCCSc1c2ccccc2nc2cccc([N+](=O)[O-])c12`, the growth inhibition was -9.4%.

On to `CC1OC(OP(=O)(OCc2ccccc2)OCc2ccccc2)C(OC(=O)c2ccccc2)C(OC(=O)c2ccccc2)C1I` (stereo not given), for which the growth inhibition is 90.6% (active).

`C#CC(CC(C)CC(C)(C)C)NC` (stereo not given): the growth inhibition is 85.5% (active).

Take `N#CCCN(CCC#N)Cc1cc(-c2ccccc2)ccc1O`: the growth inhibition is 55%.

Consider `Cc1ccc(NC(=O)CCCC(=O)C(C#N)c2ccccc2C)cc1C` (stereo not given), for which the growth inhibition was 11.4%.

For `C[C@H]1CC[C@@H]2[C@@H](C)[C@H]3[C@H](C[C@H]4[C@@H]5CC=C6C[C@@H](O)CC[C@]6(C)[C@H]5CC[C@]34C)N2C1`, the growth inhibition was 93.5% (active).

Regarding `Cc1nc(-c2ccc(N=Cc3ccc(N(CCOS(C)(=O)=O)CCOS(C)(=O)=O)cc3)cc2)cs1`, the growth inhibition is 7.75%.

Take `COc1ccc2nc3cccc([N+](=O)[O-])c3c(NCCO)c2c1`: the growth inhibition was 90% (active).

For `Oc1ccc(C2CCCCC2)cc1`, the growth inhibition was 79.5% (active).

With `CCCCCc1cc(Cl)cc(Cl)c1O`, the growth inhibition is 10.1%.

Regarding `C=C1C(=O)OC2/C=C(\C(=O)O)CC/C=C(\C)CC(OC(=O)/C=C(\C)CC)C12` (stereo not given), the growth inhibition is 68.2%.

On to `O/N=C(/Cc1nc2cc(Cl)c(Cl)cc2nc1C/C(=N/O)c1ccncc1)c1ccncc1`, for which the growth inhibition is 87.6% (active).

As to `Cc1cc(NC(=S)SCc2ccc3c(c2)OCO3)ccc1Br`, the growth inhibition was 91.6% (active).

In the case of `CN1C(=O)OC(C)(c2ccccc2)C1=O` (stereo not given), the growth inhibition is -1.1%.

Consider `O=C1c2ccccc2C(=O)c2c1cccc2[N+](=O)[O-]`, for which the growth inhibition was 73% (active).

With `O=[N+]([O-])c1ccccc1Oc1ccc([N+](=O)[O-])c(C(F)(F)F)c1`, the growth inhibition is 82.7% (active).

Take `Cc1ccc(O)c(N=Nc2ccc(Cl)cc2)c1`: the growth inhibition is -1.95%.

As for `CC(C)Cc1cc2c(cc1O)CCC1C2CC[C@@]2(C)C1CC[C@@H]2O` (stereo not given in full), the growth inhibition was 80.4% (active).

With `CCOC(=O)CC1(C)C(=O)CCCC1=O`, the growth inhibition is 2%.

`OC(c1cc(-c2ccc(Cl)cc2Cl)nc2ccccc12)C1CCCCN1` (stereo not given): the growth inhibition is 72.2% (active).

For the compound `COc1ccc(N=Cc2cc(Br)cc(Br)c2O)cc1.COc1ccc(N=Cc2cc(Br)cc(Br)c2O)cc1.[Co]`, the growth inhibition is 79.6% (active).

In the case of `Cc1ccc[n+](CC(=O)C2CCC3C4CC=C5CC(O)CCC5(C)C4CCC23C)c1` (stereo not given), the growth inhibition was 98.2% (active).

On to `CN(C)CC(C)(C)C(/C=C/c1ccccc1)=N\Nc1ccccc1`, for which the growth inhibition was 90.2% (active).

On to `COC1(OC)C2(Cl)C(Cl)=C(Cl)C1(Cl)C1C2C2CC1(C(=O)O)c1ccccc12` (stereo not given), for which the growth inhibition is 93.4% (active).

`NC(N)=N/N=C(\c1ccc(F)cc1)c1ccc(C(F)(F)F)cc1`: the growth inhibition was 30.2%.

Regarding `O=C1CC(c2ccccc2Cl)C(c2ccccc2Cl)C1` (stereo not given), the growth inhibition was 96% (active).

With `O=C(Cl)c1ccc(N=Nc2ccccc2)cc1`, the growth inhibition is 37%.

As for `O=[N+]([O-])c1ccccc1N=Nc1c(O)[nH]c2ccc(S(=O)(=O)O)cc12`, the growth inhibition was 97.8% (active).

In the case of `Cc1ccccc1N=NC(C(=O)c1ccccc1)C(=O)c1ccccc1`, the growth inhibition was 94% (active).

With `CCCCC(CC)(COC(C)=O)COC(C)=O`, the growth inhibition was 12.7%.

For the compound `NCCOB(c1ccccc1)c1ccccc1`, the growth inhibition is 54.2%.

For `O=C(Nc1ccccc1C(=O)O)c1ccccc1`, the growth inhibition is 23.5%.

Turning to `O=[N+]([O-])c1ccc(Sc2c3ccccc3nc3ccccc23)nc1`, the growth inhibition was 97.5% (active).

As to `Cc1oc2c(c1C(=O)c1ccccc1)C(=O)c1ccccc1C2=O`, the growth inhibition is 92.7% (active).

Turning to `OC1(c2ccccc2)CCN(c2c3ccccc3nc3ccccc23)CC1`, the growth inhibition is 99.5% (active).

The record behind these values is PubChem BioAssay (NCI).
